Among all 52,000 compounds or so, about 4,300 (8.3%) were called active. For the sample, actives were picked, then their nearest neighbours and some compounds at random. A number with no mark means an inactive call. Rule as the data show it: active = survival mostly below about 52% (no sharp cut-off); inactive = mostly above about 56%.
Tested on: DeltatarO mutant
Test: growth inhibition of S. aureus wild type versus tarO mutant, primary screen, teichoic acid synthesis inhibitors, RN4220, OD600 (AID 463173)
Details: OD600, 18 h, active compounds read low, screened at 18.75 µg/mL (by protocol)

Compound	survival
CCCN(C(=O)CCc1nc(-c2ccc(OC)cc2)no1)c1ccccc1F	3% (active)
CCCCNC(=O)c1cnc2sc(N3CCCCCC3)nn2c1=O	79%
COc1cc(C(=O)OCc2cc(=O)n3nc(C(C)C)sc3n2)cc(OC)c1OC	99%
CC1(c2ccccc2)CC(C)(C)N(C(=O)c2ccccc2Cl)c2ccccc21 (configuration not stated)	-4% (active)
COc1ccc(-c2nc3sc(CCNC(=O)c4cc(OC)c(OC)c(OC)c4)c(C)n3n2)cc1	83%
Cc1ccc(NS(=O)(=O)c2ccc3c(c2)NC(=O)CCS3)c(Br)c1	-1% (active)
O=C(CSc1nc2ccccc2n1Cc1ccc(F)cc1)N1CCN(c2ccc(F)cc2)CC1	92%
N#Cc1c(-c2cccs2)cc(-c2cccs2)nc1SCc1cccnc1	65%
COc1cccc(NC(=O)CC2Nc3cc(C)c(C)cc3NC2=O)c1 (configuration not stated)	89%
COC(=O)c1ccc(CSc2nc3c([nH]c4ccccc43)c(=O)n2-c2cc(C)cc(C)c2)o1	8% (active)
Oc1ccccc1Nc1nc(-c2ccccc2)c2cc(Cl)ccc2n1	71%
Cc1ccc(Cl)cc1NC(=O)/C(C#N)=C\c1cn(Cc2ccc(F)cc2)c2ccccc12	98%
COc1cccc2cc(-c3nc(Nc4cccc(C)c4)sc3C)c(=O)oc12	98%
CC1(C)CC(=O)C=C(NCC(O)c2ccccc2)C1 (configuration not stated)	102%
Cc1ccc(/C=C/c2onc(C)c2S(=O)(=O)N2CCC(C(=O)NCc3ccco3)CC2)cc1	74%
COc1cc(OC)c(NC(=O)N2CC=C(c3c[nH]c4ccccc34)CC2)cc1Cl	75%
O=C(Nc1ccc(OC(F)(F)F)cc1)C1CCN(S(=O)(=O)c2ccc3[nH]c(=O)ccc3c2)CC1	92%
Cc1csc2nc(COc3ccc(NC(=O)C(C)C)cc3)cc(=O)n12	98%
CC(C)c1ccc(NC(=O)C2CCCN(S(=O)(=O)c3cccc4cccnc34)C2)cc1 (configuration not stated)	71%
CCC1(CC)Cc2ccccc2-c2nc(NN)n(Cc3ccccc3)c(=O)c21	48% (active)
COc1ccc(Cn2ccc3nc(C)c(C(=O)NCc4ccc(C)cc4)cc3c2=O)cc1	60%
CCOC(=O)c1ccc(NC(=O)c2oc3c(c2C)-c2nn(Cc4ccccc4Cl)cc2CC3)cc1	68%
Cn1c(=O)c2c(ncn2CC(=O)Nc2cccc(C(F)(F)F)c2)n(C)c1=O	71%

Compound	survival
Cc1ccc(S(=O)(=O)CC(=O)Nc2nc3c(C)cc(C)cc3s2)cc1	96%
Cc1cc2nnc(SCc3ccc(F)cc3)n2c2ccccc12	-1% (active)
O=C(Cn1nnc2sc3c(c2c1=O)CCCC3)Nc1ccc(F)c(Cl)c1	36% (active)
COc1cccc(CN(C(=O)c2oc3ccc(Br)cc3c2C)C2CCS(=O)(=O)C2)c1 (configuration not stated)	40% (active)
O=C(N/N=C/c1ccc(OC(=O)c2ccco2)cc1)c1ccccn1	92%
Cc1ccc(O)c(NC(=O)c2cc(-c3ccc4c(c3)OCO4)on2)c1	71%
CN(C)c1ccc(CNC(=O)C2CCN(S(=O)(=O)c3cn(C)cn3)CC2)cc1	0% (active)
CCOC(=O)c1c(NC(=O)c2cc(CC)on2)sc(C)c1C	144%
Cc1ccc(OCC(=O)Nc2cccc(OCc3cc(=O)n4cccc(C)c4n3)c2)cc1C	122%
Cc1ccc(NC(=O)/C(C#N)=C\c2ccc(Cl)cc2Cl)cc1C	29% (active)
Cc1cccc(-c2noc(CN(C(=O)COc3ccc(Br)cc3C)C(C)C)n2)c1	45% (active)
CCCC(=O)N(c1ccc2oc3c(c2c1)CCCC3)S(=O)(=O)c1ccc(CC)cc1	39% (active)
COc1cc(CNCCSc2nnnn2C)ccc1OCc1ccccc1	73%
COc1ccc(C(=O)Nc2ccccc2C(=O)NC(C(=O)O)C(C)C)cc1 (configuration not stated)	84%
COc1ccccc1Nc1c2c(nc3ccc(NC(=O)c4ccc(OC)c(OC)c4)cc13)CCCC2	59%
O=C(COCc1cc(-c2ccco2)on1)Nc1cccc(Cl)c1Cl	32% (active)
CCOCCCNC(=O)c1c[nH]c2ccc(S(=O)(=O)N(C)c3ccc(Cl)cc3F)cc2c1=O	124%
CCc1ccc(NC(=O)Cn2c(-c3cncs3)nc3ccccc32)cc1	59%
CN(C(=O)CSc1nc(-c2ccco2)cc(C(F)(F)F)n1)c1ccccc1	92%
CCN(CC)c1cc(C)c2cc(NC(=O)/C=C/c3ccccc3OC(C)C)ccc2n1	71%
Cc1c(Cl)cccc1Nc1nn2c(=O)c3ccc(C(=O)NCCc4ccccc4)cc3nc2s1	98%
Cc1cccc(N2CCN(C(=O)Cn3ncc4c3-c3ccccc3OC4)CC2)c1C	77%
CC(C(=O)NC1CC1)N1CCC(N2CCCCC2)CC1 (configuration not stated)	98%

Compound	survival
Cc1ccc(C)c(CN2C(=O)c3ccccc3S(=O)c3ccc(C(=O)NCCC4=CCCCC4)cc32)c1 (configuration not stated)	52%
CCc1ccc(S(=O)(=O)Nc2cc(-c3cn4ccccc4n3)ccc2C)cc1	74%
Cc1ccc(Cn2c(=O)n(-c3ccc(C)cc3)c(=O)c3c2c2cc(C)ccc2n3C)cc1	52% (active)
COc1cccc(N2CCN(C(=O)CCn3nc(C)c(S(=O)(=O)N4CCCC4)c3C)CC2)c1	92%
Cc1ccc(-c2nc3sc(CCNC(=O)c4ccc(Br)o4)c(C)n3n2)cc1	84%
O=C(COc1ccccc1)Nc1ccccc1OCc1cc(=O)n2ccccc2n1	78%
Cc1nn2c(-c3ccco3)ccnc2c1-c1ccc(Br)cc1	81%
COc1cccc(Oc2nc(C)nc3c2oc2ccccc23)c1	25% (active)
O=[N+]([O-])c1ccc(O)c(-c2ccnc3cc(-c4ccccc4)nn23)c1	20% (active)
Cc1ccc(-n2ccn(CC(=O)c3ccc(F)cc3)c(=O)c2=O)cc1C	69%
Cc1ccc(CN(C(=O)COc2ccccc2[N+](=O)[O-])c2ccccn2)o1	69%
CCN(Cc1nc(-c2ccc(OC)cc2)oc1C)S(=O)(=O)c1ccc(C)cc1	95%
O=C(Nc1nc(-c2ccc(Br)cc2)ns1)c1ccc(F)cc1	52%
CCOc1cccc2sc(NC(=O)c3ccc(S(=O)(=O)N4CCc5ccccc54)cc3)nc12	71%
CC(C)(Cc1nc2ccccc2[nH]1)c1nc2ccccc2[nH]1	97%
CCOC(=O)c1cc(S(=O)(=O)N2CCN(c3ccccc3OC)CC2)[nH]n1	122%
Cc1cc(C)cc(NC(=O)C(=O)NCCc2sc(-c3cccc(F)c3)nc2C)c1	80%
O=C(Cn1ncc2c([nH]c3ccccc32)c1=O)NCc1cccc(Cl)c1	20% (active)
COc1ccc(N2CCN(C(=O)CNS(=O)(=O)c3ccc(Br)s3)CC2)cc1	32% (active)
Cc1cccc(NC(=O)Cn2c(=O)oc3cc(S(=O)(=O)NC4CCCC4)ccc32)c1	82%
Cc1cccc(NC(=O)CC2Nc3ccccc3NC2=O)c1 (configuration not stated)	71%
CCOC(=O)c1[nH]c(C)c(CCC(=O)Nc2ccc(C(C)=O)cc2)c1C	72%
CSc1cccc(NC(=O)C(c2ccccc2)N2Cc3ccccc3C2=O)c1 (configuration not stated)	88%

Compound	survival
CCOc1ccc(CCNC(c2cccc(Cl)c2)c2nnc(-c3ccccc3)o2)cc1OCC (configuration not stated)	95%
CCC(=O)N1CCc2cc(Br)cc(S(=O)(=O)CCC(=O)N(C)c3cccc(C)c3)c21	62%
COc1ccc(Oc2nc3c(c(=O)n(C)c(=O)n3C)n2Cc2ccccc2Cl)cc1	54%
Cn1c(-c2ccccc2)cnc1NC(=O)c1ccc(F)cc1	81%
Cc1cccc(CNS(=O)(=O)c2csc(C(N)=O)c2)c1	76%
COc1ccc(-c2csc(-c3c(N)c(C(=O)c4ccccc4)n4ccccc34)n2)cc1	77%
CCc1cccc(NC(=O)c2nnn(Cc3ccc(SC)cc3)c2N)c1	59%
COc1cccc(-n2c(=O)c3sc4ccccc4c3n(CC(=O)Nc3ccc(F)cc3F)c2=O)c1	64%
O=C(Cn1cc(S(=O)(=O)Cc2cccc(Cl)c2)c2ccccc21)NCc1ccccc1Cl	91%
CC(=O)Nc1c(C(=O)Nc2cccc(C)c2)nnn1-c1ccc(C)cc1	69% (active)
Cc1ccc(S(=O)(=O)N(Cc2nc(-c3cccc(C)c3)no2)C2CCCCC2)cc1	46% (active)
CCCC(=O)n1nc(-c2cccnc2)nc1NCc1ccccc1	81%
COc1ccc(S(=O)(=O)c2c(O)c3ccc(C(=O)NCc4ccc(F)cc4)cc3[nH]c2=O)cc1	108%
CC(=O)c1cccc(Nc2cc(C)nc3nc(-c4ccccc4C)nn23)c1	90%
NCC1Cc2ccccc2O1 (configuration not stated)	103%
COc1ccc(CCNC(=O)C(=O)NCC(c2cccs2)S(=O)(=O)c2cccs2)cc1 (configuration not stated)	78%
Cc1cccc(C(=O)Nc2nnc(S(=O)(=O)N(C)Cc3ccc(Cl)cc3)s2)c1	95%
COc1ccccc1NC(=O)C1=C(C)Nc2ncnn2C1c1ccccn1 (configuration not stated)	52%
COC(=O)c1[nH]c2ccc(F)cc2c1N	98%
O=C(NCc1ccco1)c1ccc2c(c1)N(Cc1ccc(Cl)cc1)C(=O)c1ccccc1S2(=O)=O	89%
CC(=O)Nc1ccc(S(=O)(=O)N2CCC(c3nnnn3-c3ccccc3)CC2)cc1	76%
COc1ccc(Br)cc1S(=O)(=O)Nc1cc(-c2cn3ccccc3n2)ccc1C	43% (active)
N#CCCCn1c(=O)oc2ccccc21	100%

Source: PubChem BioAssay AID463173 (ICCB-Longwood Screening Facility, Harvard Medical School, 2010)
